Test results as given in PubChem BioAssay (NCI).
Compounds without any hit were thinned out: in the full panel of roughly 83,000, 20% have a hit.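 Each cell line was grown in a 96-well plate and treated with one concentration of compound for 48 hours. Values below 10 were considered active.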 A number with no mark means an inactive call. The source made the active and inactive calls.

test system: 786-0 renal; assay: NCI-60 one-dose screen, 48 h (100 = growth as untreated, 0 = no growth, -100 = all killed); conditions: 10 µM unless noted

Structure (SMILES) | growth
CS(=O)(=O)c1ccc(/C(=N/NC(N)=S)c2ccc(F)cc2)cc1 | 102%
CC1(C)CC[C@]2(CO)CC[C@]3(C)C(=CC[C@@H]4[C@@]5(C)CCNCC(C)(C)[C@@H]5CC[C@]43C)[C@@H]2C1 | 84.6%
C=C(CNCCc1ccc(O)cc1)[C@@H]1CC[C@]2(CO)CC[C@]3(C)[C@H](CC[C@@H]4[C@@]5(C)CCC(N)C(C)(C)[C@@H]5CC[C@]43C)[C@@H]12 (stereo not given in full) | -87.3% (active)
C(=N\Nc1nnc2n1N=C(c1ccccc1)CS2)/c1ccc(OCc2ccccc2)cc1 | 110%
O=C(/C=C\c1ccc(O)c(O)c1)c1ccccc1O | 100%
COc1ccc(/C=C2/CCc3cc4ccc(OC)cc4[o+]c32)c(O)c1 | -6.35% (active)
Cc1ccc(-c2nnc(SCc3nc(N)nc(Nc4ccccc4F)n3)n2-c2ccccc2)cc1 | 95.7%
O=C(Nc1cccc(Cl)c1)Oc1c(Cl)c(Cl)c(Cl)c(Cl)c1Cl | 97.9%
COc1ccc(-c2csc(NC(=O)CSc3nc(C)cc(=O)[nH]3)n2)cc1 | 102%
Cc1c(C)c2c(c(C)c1OC(=O)CCC(=O)[O-])CCC(C)(CCCCCCCCCCC[P+](c1ccccc1)(c1ccccc1)c1ccccc1)O2 (stereo not given) | -49.7% (active)
CCN(CC)CCCNC(=O)c1c2c(n3ccccc13)C(=O)c1ncccc1C2=O | 3.22% (active)
O=C(/C=C/c1ccc([N+](=O)[O-])cc1)c1cccc(Nc2nc(Nc3ccccc3)nc(Nc3ccccc3)n2)c1 | 70.5%
CN1CC(c2ccccc2)C(C(=O)c2ccc(Br)cc2)C12C(=O)Nc1ccccc12 (stereo not given) | 97.8%
COCCNC(=O)Cc1cc(-c2ccc(Cl)cc2)n(-c2ccccc2)c1C | 88.7%
CNc1nc2ncc(-c3c(C)noc3C)cc2n1Cc1ccccc1 | 43.3%
CC1(C)CC[C@]2(CO)CC[C@]3(C)[C@H](CC[C@@H]4[C@@]5(C)CC[C@H](O)C(C)(C)[C@@H]5CC[C@]43C)[C@H]2[C@H]1O | 79.3%
COC(=O)[C@@H](Cc1c[nH]c2ccccc12)NC[C@@H](O)CN1C(=O)/C(=C\c2cc(OC)c(OC)c(OC)c2)c2ccccc21 | 77.6%
CCc1ccc(Cc2cnc(NC(=O)c3cc(C)oc3C)s2)cc1 | 41.2%
CN1CCN(CC(=O)N(C)c2ccc(N=C(c3ccccc3)c3c(O)[nH]c4ccc([N+](=O)[O-])cc34)cc2)CC1 | 44.3%
COc1cc2c(c(OC)c1OC)CCC(c1cccc(NC(=O)c3cccc(Cl)c3)c1)O2 (stereo not given) | 96.7%

Structure (SMILES) | growth
O=C1C2C(c3cccs3)C=C(c3ccc(Cl)cc3)N2C(=S)N1c1ccccc1 (stereo not given) | 102%
CCN1CCN(c2cc(C(=O)Nc3cccc(Nc4ccc5c(OC)cccc5n4)c3)cc(C(F)(F)F)c2)CC1 | -70.1% (active)
CCCNNC(=O)c1ccc(CNC(=O)/C=C/c2ccccc2)cc1 | 33.1% [2.5 µM]
CC(=O)Oc1ccccc1C(=O)N(Cc1ccc2c(Cl)cc(Cl)c(O)c2n1)c1ccccc1 | 59.1%
CN(C)c1ccc(/C=N/NC(=O)CSc2nc3sc4c(c3c(=O)n2-c2ccccc2)CCCCC4)cc1 | 45%
N#Cc1nn(-c2ccccn2)c(N)c1C#N | 98%
CC(Cc1cccc2ccccc12)C(N)=O (stereo not given) | 97.7%
Cc1nc2ccccc2c(/C=C/c2ccc(Br)cc2)c1C(=O)/C=C/c1ccccc1 | 2.23% (active)
c1ccc2[nH]c(-c3ccc(-c4nccc5c4[nH]c4ccccc45)cc3)nc2c1 | 2.97% (active)
Cc1[nH]c(C(=O)Nc2ccc(C(N)=O)cc2OC(C)C)c(Cl)c1Cl | 102%
C/C=C(/C)C(=O)O[C@@H]1CC(C)(C)CC2C34OC(=O)[C@@]21CC[C@@]3(C)[C@]1(C)CCC2C(C)(C)C(=O)CC[C@]2(C)C1C[C@@H]4O (stereo not given in full) | 74.7%
C=C(C[n+]1ccccc1)[C@@H]1CC[C@]2(C(=O)OC)CC[C@]3(C)[C@H](CC[C@@H]4[C@@]5(C)CCC(=O)C(C)(C)[C@@H]5CC[C@]43C)[C@@H]12 | 101%
COC(=O)c1c(C(=O)OC)c2ccc3c4ncccc4ccc3n2c1C(=O)c1ccc(C)cc1 | 91%
O=C1c2ccccc2-c2c1c1ccncc1c(=O)n2CCCn1ccnc1 | 55.4%
O=C1Nc2ccccc2/C1=C/c1cccn1CCCCCCn1c2ccccc2c(=O)c2ccccc21 | 103%
O=C(Nc1ccccc1CNc1nc(Nc2ccc(OCCN3CCCC3)cc2)ncc1Cl)NC1CCCCC1 | -25.2% (active)
CSc1nc(CC(C)C)c(C#N)c(=O)n1C | 57.9%
CS(=O)(=O)Nc1cc(-c2ccc3ncnc(Nc4cccc(Cl)c4)c3c2)cnc1Cl | 5.7% (active)
N#Cc1c(-c2ccc(Cl)cc2)nc(NN=Cc2cccc(Cl)c2)nc1N1CCOCC1 | 70.1%
CNC1=C([N+](=O)[O-])C(c2ccc(OC)cc2)C(C#N)=C(c2ccc[nH]2)O1 (stereo not given) | 106%
